ATXN viability – reduces viability in counter-screen for ATXN expression inhibitors; S2 cells (HEK-293 line with an ATXN2-luciferase reporter) viability, CellTiter-Fluor protease fluorescence, 24 h; Potency, µM (highest dose often 56.7 µM), hits mostly cytotoxic; 400,000 compounds, 0.49% hits; further: nearly all actives have a fitted effect of over 40% in size
DRD3 antagonist – blocks the human D3 dopamine receptor. 360,000 compounds, 2.5% hits. max response, negative = inhibition, %. AID 652054. D3R cells, DiscoveRx beta-arrestin luminescence, antagonist mode; stronger effect = lower value. P35462; in the data active means max response below about -50%; inconclusive means no clear call, values can overlap the other calls
Target sequence (P35462 whole entry, looked up): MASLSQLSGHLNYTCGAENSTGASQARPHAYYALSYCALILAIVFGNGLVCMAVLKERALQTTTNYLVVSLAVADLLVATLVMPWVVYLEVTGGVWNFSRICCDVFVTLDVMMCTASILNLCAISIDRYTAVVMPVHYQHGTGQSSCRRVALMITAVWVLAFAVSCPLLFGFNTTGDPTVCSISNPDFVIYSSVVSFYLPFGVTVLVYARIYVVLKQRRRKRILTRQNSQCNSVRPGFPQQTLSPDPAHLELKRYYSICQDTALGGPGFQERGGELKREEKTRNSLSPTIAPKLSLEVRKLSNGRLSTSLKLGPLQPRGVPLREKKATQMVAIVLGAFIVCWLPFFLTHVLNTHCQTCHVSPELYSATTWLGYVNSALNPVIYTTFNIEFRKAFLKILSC
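Cells plated overnight at 1500 cells/well, then exposed to library compounds with dopamine controls for 90 minutes at 37 degrees C. DiscoveRx reagent added for 30–60 minutes at room temperature; luminescence read, quantitative HTS format.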
DRD3 agonist – agonists of human D3 dopamine receptor; P35462; D3R DiscoveRx beta-arrestin cells, luminescence, 90 min; max activation, %; 410,000 compounds, 0.58% hits; AID 652048; in the data active means max activation above about 30%
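Agonist mode: compounds and dopamine controls were applied to plated cells for 90 min at 37 degrees C after an overnight attachment at 1500 cells/well. Luminescent read-out followed 30 - 60 minutes at room temperature with DiscoveRx detection reagent.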
HepG2 viability – HepG2 cytotoxicity, counter-screen for TGF-b inhibitors; AID 588856; Potency, µM (doses to about 46.1 µM), most hits filed as cytotoxic; HepG2 CAGA-GFP viability, ATP luminescence, 18 h; 410,000 compounds, 0.76% hits
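HepG2 CAGA-GFP cells (1000/well, DMEM with 1% FBS) received compound, then TGF-beta at 500 pg/mL final, and were incubated 18 hours at 37 degrees C. Viability was read by CellTiter-Glo luminescence. Media-only wells were set as complete cell-killing and DMSO as no toxicity.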
ATXN2 expr inh – ATXN2 expression inhibition; 360,000 compounds, 0.72% hits; AID 1745845; HEK-293 ATXN2-luciferase reporter, luminescence, 24 h; Potency, µM (titrated, usually from 57 µM), usual class: inhibitors; further: nearly all actives have a fitted effect of over 55% in size
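ATXN2-luciferase reporter cells (luciferase flanked by upstream and downstream ATXN2 gene portions) were treated 24 h at 37 °C with compounds at up to 57 uM. SteadyGlo luminescence gave expression; GF-AFC fluorescence gave viability.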
TGFb inhibitor – TGF-b pathway inhibition; HepG2 CAGA-GFP TGF-b/SMAD3 reporter, GFP fluorescence, 18 h; TGF-beta stimulated, 500 pg/mL final; Potency, µM (doses to about 46.1 µM), actives largely listed as inhibitors; 410,000 compounds, 1.2% hits; AID 588855; further: nearly all actives have a fitted effect of over 65% in size
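Inhibition was scored as loss of TGF-beta-induced (500 pg/mL final, 18 hours, 37 degrees C) GFP in HEPG2 cells carrying a CAGA-GFP reporter, in DMEM with 1% FBS. Well GFP was summed per cell; Activity was normalised to unstimulated and stimulated DMSO wells, then concentration-response fitting.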
Each line names hits and unclear results; the compound was inactive in the other large screens. This is a sample that favours compounds with a hit; in the whole collection about 4.8% have one here. Unless noted, the call rests on the fitted dose curve; in most records, active means well fitted curve in the direction sought with a large enough effect; inconclusive means small, poorly fitted or top-dose-only effect, or another doubt; inactive means no such curve, though single readings can be large; an effect the other way counts as inactive or inconclusive.

CCCCn1c(/C=N/Nc2nc3ccccc3[nH]2)nc2ccccc21	ATXN viability inconclusive, ATXN2 expr inh inconclusive, TGFb inhibitor 11µM
COc1ccc(-c2cc(C(=O)NCC3CCCCC3)[nH]n2)c(C)c1	DRD3 antagonist -78.5
C=CCn1c(SCC(=O)N(C(C)CC)C2CCS(=O)(=O)C2)nc2ccccc2c1=O (stereo not given)	HepG2 viability 7.1µM
CN(CC(=O)Nc1cc(S(=O)(=O)N2CCCCCC2)ccc1Cl)Cc1ccc2c(c1)OCO2	DRD3 antagonist -54
O=C(Nc1nccs1)[C@@H]1CC=C[C@@H]2CCN(C3CC3)C(=O)[C@@H]21	none (no result: ATXN viability, DRD3 antagonist, DRD3 agonist, ATXN2 expr inh)
Cn1ncc2c(N3CCN(c4ccccc4Cl)CC3)ncnc21	none (no result: ATXN viability, DRD3 antagonist, ATXN2 expr inh)
Cc1ccc(F)cc1NC(=O)Cn1c(=O)nc(-c2ccccc2F)c2cc(Cl)ccc21	none (no result: ATXN viability, DRD3 antagonist, ATXN2 expr inh)
CCOC(=O)c1ccc(-n2c(O)c(/C=N/NC(=O)C3COc4ccccc4O3)c3ccccc3c2=O)cc1 (stereo not given)	TGFb inhibitor 8.9µM
Cc1ccccc1C(=O)Nc1ccc2nc(SCC(=O)N3CCc4ccccc43)sc2c1	none (no result: DRD3 antagonist)
COc1ccc(O)c(CN2CCC3(CCC(CNC(=O)C4CCCO4)O3)CC2)c1 (stereo not given)	none (no result: DRD3 antagonist, DRD3 agonist, HepG2 viability, ATXN2 expr inh, TGFb inhibitor)
O=C(NC1(Cc2ccccc2)CCN(Cc2ccc(-c3ccccc3)cc2)C1=O)c1ccccc1 (stereo not given)	ATXN viability 32µM, ATXN2 expr inh inconclusive, TGFb inhibitor inconclusive
CC(=O)c1cccc(NC(=O)C2CCCN(c3nnc(-n4cccc4)s3)C2)c1 (stereo not given)	none (no result: DRD3 antagonist)
Cc1oc(-c2ccc(Cl)cc2)nc1CSCC(=O)NC1CCN(Cc2ccccc2)CC1	DRD3 antagonist -76.1, ATXN2 expr inh inconclusive, TGFb inhibitor inconclusive
CC(C)(C)C1=CC(=Nc2ccccc2N)C=C(C(C)(C)C)C1=O	DRD3 antagonist -51, TGFb inhibitor inconclusive
O=C(N/N=C/c1cccnc1)c1cccc(NC(=O)c2cccc(Br)c2)c1	none
O=[N+]([O-])c1ccccc1NC1CCN(Cc2ccccc2)CC1	DRD3 antagonist inconclusive
Cc1cn([C@@H](CCCCNC(=O)OC(C)(C)C)C(=O)NCCCCCCCCCCC(=O)N2CCN(C(=O)OC(C)(C)C)CC2)nn1	ATXN viability 15.8µM, DRD3 agonist 66.4, ATXN2 expr inh inconclusive, TGFb inhibitor 11.2µM
Cc1ccc(SC(=O)c2c(C)noc2-c2cc(C)on2)cc1	DRD3 antagonist -92, TGFb inhibitor 18µM
Clc1ccc2nc(-c3ccccn3)c(Nc3ccc4c(c3)OCO4)n2c1	DRD3 antagonist -59.7, ATXN2 expr inh inconclusive
Cc1nc(C)n(CC(=O)N2CCOc3ccc(CN4CCN(C)C[C@@H]4c4ccccc4)cc3C2)n1	none (no result: DRD3 antagonist, DRD3 agonist, HepG2 viability, ATXN2 expr inh, TGFb inhibitor)
CC(C)NS(=O)(=O)c1ccc(NC(=S)NC(=O)c2cccc([N+](=O)[O-])c2)cc1	DRD3 antagonist -94.1
CCC(C)(CC(=O)O)CC(=O)Nc1cc(C(F)(F)F)cc(C(F)(F)F)c1 (stereo not given)	DRD3 agonist 32, TGFb inhibitor inconclusive
COc1cc([N+](=O)[O-])cc(/C=N/NC(=O)Cn2nc(C)cc2C)c1O	ATXN viability inconclusive, DRD3 antagonist -60 (no result: ATXN2 expr inh)
Fc1ccccc1Nc1nc2ccccc2o1	HepG2 viability 7.08µM
COc1cc(C(=O)N/N=C(\c2ccccc2)c2ccccn2)cc(OC)c1OC	DRD3 antagonist inconclusive, ATXN2 expr inh 2.5µM
CCOC(=O)c1cc2c(C)n(-c3ccc(N(C)C)cc3)c(C)c2cc(C(=O)OCC)c1=O	DRD3 agonist 57
CN(C)CC(C)(O)c1ccc2c(c1)CN(Cc1cccn1-c1ncccn1)CCO2 (stereo not given)	none (no result: DRD3 antagonist, DRD3 agonist, HepG2 viability, ATXN2 expr inh, TGFb inhibitor)
COc1ccccc1CC(=O)N(CCC1=CCCCC1)c1c(N)n(Cc2ccccc2)c(=O)[nH]c1=O	ATXN viability inconclusive, DRD3 antagonist -83
Cc1ccn2c(NC3CCCCC3)c(-c3cccc(SC4CCCCC4)c3)nc2c1	ATXN viability inconclusive, ATXN2 expr inh inconclusive, TGFb inhibitor inconclusive
CCC[C@@H](CN1CCC[C@H]1CN1C(N)=NC[C@@H]1Cc1ccccc1)N1C[C@@H]([C@H](C)CC)N(CCc2ccc(Cl)c(Cl)c2)C1=N	DRD3 antagonist -64
COc1ccc([C@H]2CC(=O)C=C(c3ccc(C(=O)O)cc3)C2)cc1OC	DRD3 agonist 31
O=[N+]([O-])c1cccc(/C=N/Nc2nc(NCc3ccccc3)nc(N3CCOCC3)n2)c1O	ATXN viability inconclusive, DRD3 antagonist -138, ATXN2 expr inh inconclusive, TGFb inhibitor inconclusive
Cc1cccc(NC(=O)CSc2nc3c(oc4ccccc43)c(=O)n2-c2ccccc2)c1	none
Cc1cc(C)cc(NC(=O)C(=O)NCC(c2ccc3c(c2)OCO3)N2CCOCC2)c1 (stereo not given)	none (no result: ATXN viability, DRD3 antagonist, ATXN2 expr inh)
O=C(NC(=S)NCCN1CCOCC1)c1ccc(Cl)cc1Cl	none
O=C(Nc1ccc(-c2nc3ccccc3[nH]2)cc1)C1CCCO1 (stereo not given)	HepG2 viability 7.1µM
COCCNc1nc2c(c(=O)n(C)c(=O)n2C)n1Cc1c(F)cccc1Cl	TGFb inhibitor inconclusive (no result: DRD3 antagonist)
COC(=O)c1ccccc1NC(=O)c1ccc2c(c1)CCN2S(C)(=O)=O	none (no result: DRD3 antagonist)
CCCn1c(N2CCN(Cc3ccc(Cl)cc3)CC2)nc2ccccc21	ATXN viability inconclusive, TGFb inhibitor 15.8µM (no result: ATXN2 expr inh)
O=C(C[N+]12CCCc3cccc(c31)CCC2)c1ccc(Cl)c2ccccc12	none (no result: ATXN viability, DRD3 antagonist, DRD3 agonist, ATXN2 expr inh)
Cc1cc(C)cc(C(=O)NCCn2cc(C(=O)N3CCSCC3)nn2)c1	none (no result: DRD3 antagonist, DRD3 agonist, HepG2 viability, ATXN2 expr inh, TGFb inhibitor)
O=C(CCCN1C(=O)/C(=C/c2cccc(Br)c2)SC1=S)N1CCOCC1	none
COc1cc(=O)n2c(c1C(=O)N(C)Cc1nonc1C)CCN(CC1CC=CCC1)CC2 (stereo not given)	none (no result: DRD3 antagonist, DRD3 agonist, HepG2 viability, ATXN2 expr inh, TGFb inhibitor)
CC1Sc2ccc(C#N)cc2N(Cc2cccc(C(F)(F)F)c2)C1=O (stereo not given)	DRD3 antagonist -51
Cc1cc2c(cc1CC(=O)c1sccc1S(=O)(=O)Nc1onc(C)c1Cl)OCO2	none (no result: DRD3 antagonist, DRD3 agonist, HepG2 viability, TGFb inhibitor)
O=C(CC(c1cccs1)N1Cc2ccccc2C1=O)Nc1ccccc1 (stereo not given)	none (no result: DRD3 antagonist)
CSc1cccc(CN2CCC(CO)(Cc3ccccc3)CC2)c1	none
O=C(CN1C(=O)C2(CCCC2)NC[C@H]1c1cc(F)cc(F)c1)Nc1ccc2c(c1)C[C@@]1(C2)C(=O)Nc2ncccc21	none (no result: ATXN viability, DRD3 antagonist, DRD3 agonist, HepG2 viability, TGFb inhibitor)
CCN(C(=O)c1c(O)c2c(Cl)cccc2n(C)c1=O)c1ccccc1	none (no result: ATXN viability, DRD3 antagonist, DRD3 agonist, HepG2 viability, TGFb inhibitor)
Cc1ccc(Oc2cnc3ccccc3n2)cc1	none
Cc1ccc(OCC(=O)OCc2cc(=O)n3nc(C4CCCCC4)sc3n2)cc1C	TGFb inhibitor inconclusive (no result: DRD3 antagonist)
CCOc1ccc(C2C(C#N)=C(N)Oc3cc(C)n(Cc4ccco4)c(=O)c32)cc1OC (stereo not given)	DRD3 antagonist -53
CCC1CCc2c(sc(NC(=O)C3CC=CCC3C(=O)O)c2C#N)C1 (stereo not given)	DRD3 agonist 33
